Source: PubChem BioAssay (NCATS)
A number with no mark means an inactive call. The rule behind the calls is not given here.

System: HIV-1 nucleocapsid protein NCp7 (binding to TG oligonucleotide)
Assay: HIV Nucleocapsid (AID 346);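 note: potency is for inhibitors that block NC binding and lower polarization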
Conditions: HIV-1 NC / fluorescein-TGTGTGTG probe, fluorescence polarization
Summary of the method: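 Inhibition of nucleocapsid binding to single-stranded 5'-TGTGTGTG probe (10 nM) was measured by fluorescence polarization after 1 hr at room temperature with 100 nM protein under high-salt, zinc-containing, reducing conditions.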
Potency is the fitted concentration of half-maximal effect.

Question: For `COc1ccc(Oc2ncc3nc(-c4cccs4)c(=O)n(CCC#N)c3n2)cc1`, which Potency is on record?
Answer: The Potency was > 20 µM.

Question: With `COc1ccc2[nH]cc(CCNc3nc(-c4c(C)noc4C)nc4ccccc34)c2c1` as the molecule, how does the Potency read?
Answer: Its Potency is > 20 µM.

Question: Which Potency does the source give for `CC(C)CN1CC2(CCN(C(=O)c3cnccn3)CC2)C1` here?
Answer: The Potency was > 20 µM.

Question: Which Potency does the source give for `COc1ccc(NC(=O)N2CCCC3(CCN(C(=O)c4ccco4)CC3)C2)cc1` here?
Answer: The Potency was > 20 µM.

Question: `CN1CCN(c2ncc3nc(-c4ccccc4)c(=O)n(C)c3n2)CC1` was tested. Which Potency did it give?
Answer: Its Potency is > 20 µM.

Question: For `COc1cccc(Cn2c(=O)cnc3cnc(N4CCN(C)CC4)nc32)c1`, which Potency is on record?
Answer: Its Potency is > 20 µM.

Question: For `O=S(=O)(c1ccccc1)N1CCC2(CC1)CN(Cc1ccccc1)C2`, which Potency is on record?
Answer: The Potency was > 20 µM.

Question: With `FC(F)(F)c1ccccc1-c1cc(N2CCNCC2)ncn1` as the molecule, how does the Potency read?
Answer: The Potency was > 20 µM.

Question: Which Potency does the source give for `CN(C)Cc1ccccc1-c1cncnc1Nc1ccccc1` here?
Answer: Its Potency is > 20 µM.

Question: Which Potency does the source give for `CN(C)Cc1ccccc1-c1cc(NC2CC2)ncn1` here?
Answer: Its Potency is > 20 µM.

Question: `CN(C)Cc1ccccc1-c1nc(N(C)C)c2ccccc2n1` was tested. Which Potency did it give?
Answer: Its Potency is > 20 µM.

Question: For `COCCn1c(=O)c(-c2cccs2)nc2cnc(Nc3ccccc3)nc21`, which Potency is on record?
Answer: The Potency was > 20 µM.

Question: With `FC(F)(F)c1ccccc1-c1ccc2ncnc(NCc3cccnc3)c2c1` as the molecule, how does the Potency read?
Answer: The Potency was > 20 µM.

Question: Which Potency does the source give for `CS(=O)(=O)N1CCC2(CCN(Cc3ccncc3)CC2)CC1` here?
Answer: The Potency was > 4 µM.

Question: How did the Potency turn out when `Cc1noc(C)c1-c1nc(Nc2ccncc2)c2ccccc2n1` was run?
Answer: The Potency was > 20 µM.

Question: Which Potency does the source give for `Cc1nc2cnc(OCc3ccccc3)nc2n(C)c1=O` here?
Answer: The Potency was > 20 µM.

Question: `COc1cccc(-c2cncnc2N(C)Cc2ccco2)c1` was tested. Which Potency did it give?
Answer: The Potency was > 20 µM.

Question: With `O=c1c(-c2ccc(Cl)cc2)nc2cnc(N3CCOCC3)nc2n1C[C@H]1CCCO1` as the molecule, how does the Potency read?
Answer: The Potency was > 20 µM.

Question: For `O=C(Nc1cccc(F)c1)N1CC2(CCN(C(=O)c3ccncc3)CC2)C1`, which Potency is on record?
Answer: Its Potency is > 20 µM.

Question: `COc1ccc(NC(=O)N2CCCC3(CCN(S(C)(=O)=O)CC3)C2)cc1` was tested. Which Potency did it give?
Answer: Its Potency is > 20 µM.

Question: For `COc1ccccc1CN1CCC2(CC1)CCN(C(=O)c1cc(C(F)(F)F)cc(C(F)(F)F)c1)CC2`, which Potency is on record?
Answer: The Potency was > 20 µM.

Question: How did the Potency turn out when `CS(=O)(=O)N1CCC2(CC1)CN(C(=O)Nc1ccccc1)C2` was run?
Answer: Its Potency is > 20 µM.

Question: How did the Potency turn out when `COc1ccc(NC(=O)N2CC3(CCN(C(=O)c4cc(C(F)(F)F)cc(C(F)(F)F)c4)CC3)C2)cc1` was run?
Answer: The Potency was > 20 µM.

Question: With `COc1ccccc1CN1CC[C@@]2(CCCN(C(=O)c3cccn3C)C2)C1` as the molecule, how does the Potency read?
Answer: Its Potency is > 20 µM.

Question: `c1ccc(CNc2nc(-c3ccc4c(c3)OCO4)nc3ccccc23)cc1` was tested. Which Potency did it give?
Answer: The Potency was > 20 µM.

Question: Which Potency does the source give for `Clc1ccccc1-c1cncnc1NCCN1CCOCC1` here?
Answer: Its Potency is > 20 µM.

Question: `CNc1nc(-c2ccc(N(C)C)cc2)nc2ccccc12` was tested. Which Potency did it give?
Answer: Its Potency is > 20 µM.

Question: Which Potency does the source give for `O=C(c1cnccn1)N1CCC2(CC1)CCN(C(c1ccccc1)c1ccccc1)CC2` here?
Answer: Its Potency is > 20 µM.

Question: How did the Potency turn out when `Cn1c(=O)c(-c2ccccc2)nc2cnc(N3CCNCC3)nc21` was run?
Answer: The Potency was > 20 µM.

Question: `COc1ccc(-n2c(=O)c(-c3cccc(Cl)c3)nc3cncnc32)cc1` was tested. Which Potency did it give?
Answer: Its Potency is > 4 µM.

Question: For `COCCNc1ncnc2ccc(-c3ccccc3OC)cc12`, which Potency is on record?
Answer: Its Potency is > 20 µM.

Question: How did the Potency turn out when `CN1CCN(c2ncc3nc(-c4cc(F)cc(F)c4)c(=O)n(C)c3n2)CC1` was run?
Answer: Its Potency is > 20 µM.

Question: `COc1ccc(CNc2nc(-c3cccc(C#N)c3)nc3ccccc23)c(OC)c1` was tested. Which Potency did it give?
Answer: Its Potency is > 20 µM.

Question: With `O=c1c(-c2cccc(Cl)c2)nc2cncnc2n1C1CC1` as the molecule, how does the Potency read?
Answer: Its Potency is > 20 µM.

Question: With `O=C(Nc1ccccc1)N1CC[C@@]2(CCCN(C(=O)c3cc(C(F)(F)F)cc(C(F)(F)F)c3)C2)C1` as the molecule, how does the Potency read?
Answer: The Potency was > 20 µM.

Question: How did the Potency turn out when `O=c1c(-c2ccccc2)nc2cnc(Oc3ccccc3)nc2n1Cc1cccs1` was run?
Answer: Its Potency is > 20 µM.

Question: How did the Potency turn out when `N#Cc1cccc(-c2ccc3ncnc(N4CCNCC4)c3c2)c1` was run?
Answer: Its Potency is > 20 µM.

Question: Which Potency does the source give for `COc1ccc(CNc2ncncc2-c2cccnc2)c(OC)c1` here?
Answer: The Potency was > 20 µM.

Question: With `CC(C)NC(=O)N1CCCC2(CCN(S(=O)(=O)c3ccccc3)CC2)C1` as the molecule, how does the Potency read?
Answer: The Potency was > 4 µM.

Question: With `COCCNc1nc(-c2c(C)noc2C)nc2ccccc12` as the molecule, how does the Potency read?
Answer: The Potency was > 20 µM.

Question: For `N#Cc1ccccc1-c1nc(NCCN2CCOCC2)c2ccccc2n1`, which Potency is on record?
Answer: The Potency was > 20 µM.

Question: Which Potency does the source give for `COCC(=O)N1CCC[C@@]2(CCN(Cc3ccccc3)C2)C1` here?
Answer: The Potency was > 20 µM.

Question: How did the Potency turn out when `CN1CC[C@@]2(CCCN(S(=O)(=O)c3ccccc3)C2)C1` was run?
Answer: Its Potency is > 20 µM.

Question: Which Potency does the source give for `COc1ccccc1-c1cncnc1Nc1ccccc1` here?
Answer: Its Potency is > 20 µM.

Question: For `CN(Cc1ccco1)c1ccnc(-c2ccoc2)n1`, which Potency is on record?
Answer: Its Potency is > 20 µM.

Question: Which Potency does the source give for `CN(C)c1ncnc2ccc(-c3cccc(C#N)c3)cc12` here?
Answer: The Potency was > 20 µM.

Question: Which Potency does the source give for `COc1cccc(Nc2ncc3nc(C)c(=O)n(CCc4ccccc4)c3n2)c1` here?
Answer: The Potency was > 20 µM.

Question: `CN1CCN(c2ncc3ncc(=O)n(CCC#N)c3n2)CC1` was tested. Which Potency did it give?
Answer: The Potency was > 20 µM.

Question: Which Potency does the source give for `Cn1c(=O)c(CCc2ccccc2)nc2cnc(OCc3ccccc3)nc21` here?
Answer: The Potency was > 20 µM.

Question: With `COCCn1c(=O)c(-c2ccc(OC)cc2)nc2cnc(N3CCN(C)CC3)nc21` as the molecule, how does the Potency read?
Answer: Its Potency is > 20 µM.

Question: With `Cc1cnc(CNc2ncncc2-c2ccc(N(C)C)cc2)cn1` as the molecule, how does the Potency read?
Answer: Its Potency is > 20 µM.

Question: `Cn1cccc1C(=O)N1CCC[C@@]2(CCN(Cc3ccc(C#N)cc3)C2)C1` was tested. Which Potency did it give?
Answer: The Potency was > 20 µM.

Question: `CC(C)CN1CC[C@@]2(CCCN(C(=O)c3cnccn3)C2)C1` was tested. Which Potency did it give?
Answer: The Potency was > 4 µM.

Question: With `COCCn1c(=O)c(CCc2ccccc2)nc2cnc(Nc3ccccc3)nc21` as the molecule, how does the Potency read?
Answer: The Potency was > 20 µM.

Question: With `Cc1noc(C)c1-c1cncnc1NC1CC1` as the molecule, how does the Potency read?
Answer: Its Potency is > 20 µM.

Question: With `COc1ccccc1-c1nc(NCCNC(C)=O)c2ccccc2n1` as the molecule, how does the Potency read?
Answer: Its Potency is > 20 µM.

Question: `CN(C)Cc1ccccc1-c1nc(NC2CC2)c2ccccc2n1` was tested. Which Potency did it give?
Answer: Its Potency is > 20 µM.

Question: For `O=c1c(-c2ccc(F)cc2)nc2cncnc2n1Cc1ccc(F)cc1`, which Potency is on record?
Answer: Its Potency is > 20 µM.

Question: How did the Potency turn out when `COCC(=O)N1CCC[C@@]2(CCN(C(c3ccccc3)c3ccccc3)C2)C1` was run?
Answer: The Potency was > 20 µM.

Question: `COc1ccc(Oc2ncc3ncc(=O)n(-c4ccc(OC)cc4)c3n2)cc1` was tested. Which Potency did it give?
Answer: Its Potency is > 20 µM.
